# Results published in PubChem BioAssay AID1671202 (University of Kansas High Throughput Screening Laboratory, 2021).
# Values joined by “and” are separate entries in the source; they are usually repeats but may differ in a detail not shown here. Equal values may be shown once. The whole screen tested about 190,000 compounds, of which about 6,900 (3.6%) were called active. Rule as the data show it: active = inhibition above about 50%; inactive = the rest. Shown is part of a subset that was picked to be rich in actives. The source holds several records for some structures; these can differ, active in one and inactive in another.
# Molecular target: Huntingtin (Homo sapiens) (UniProt P42858)
# Test: mutant huntingtin-calmodulin interaction inhibitors – biochemical, AlphaScreen, primary screen (AID 1671202);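 also: 0% = both proteins with DMSO and 100% = one protein alone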
# Settings: AlphaScreen His-mHTT/GST-CaM binding, luminescence; at 15 µM, stronger effect = higher value
# Chain of Huntingtin (Homo sapiens) (P42858 whole entry, looked up, stated change not applied): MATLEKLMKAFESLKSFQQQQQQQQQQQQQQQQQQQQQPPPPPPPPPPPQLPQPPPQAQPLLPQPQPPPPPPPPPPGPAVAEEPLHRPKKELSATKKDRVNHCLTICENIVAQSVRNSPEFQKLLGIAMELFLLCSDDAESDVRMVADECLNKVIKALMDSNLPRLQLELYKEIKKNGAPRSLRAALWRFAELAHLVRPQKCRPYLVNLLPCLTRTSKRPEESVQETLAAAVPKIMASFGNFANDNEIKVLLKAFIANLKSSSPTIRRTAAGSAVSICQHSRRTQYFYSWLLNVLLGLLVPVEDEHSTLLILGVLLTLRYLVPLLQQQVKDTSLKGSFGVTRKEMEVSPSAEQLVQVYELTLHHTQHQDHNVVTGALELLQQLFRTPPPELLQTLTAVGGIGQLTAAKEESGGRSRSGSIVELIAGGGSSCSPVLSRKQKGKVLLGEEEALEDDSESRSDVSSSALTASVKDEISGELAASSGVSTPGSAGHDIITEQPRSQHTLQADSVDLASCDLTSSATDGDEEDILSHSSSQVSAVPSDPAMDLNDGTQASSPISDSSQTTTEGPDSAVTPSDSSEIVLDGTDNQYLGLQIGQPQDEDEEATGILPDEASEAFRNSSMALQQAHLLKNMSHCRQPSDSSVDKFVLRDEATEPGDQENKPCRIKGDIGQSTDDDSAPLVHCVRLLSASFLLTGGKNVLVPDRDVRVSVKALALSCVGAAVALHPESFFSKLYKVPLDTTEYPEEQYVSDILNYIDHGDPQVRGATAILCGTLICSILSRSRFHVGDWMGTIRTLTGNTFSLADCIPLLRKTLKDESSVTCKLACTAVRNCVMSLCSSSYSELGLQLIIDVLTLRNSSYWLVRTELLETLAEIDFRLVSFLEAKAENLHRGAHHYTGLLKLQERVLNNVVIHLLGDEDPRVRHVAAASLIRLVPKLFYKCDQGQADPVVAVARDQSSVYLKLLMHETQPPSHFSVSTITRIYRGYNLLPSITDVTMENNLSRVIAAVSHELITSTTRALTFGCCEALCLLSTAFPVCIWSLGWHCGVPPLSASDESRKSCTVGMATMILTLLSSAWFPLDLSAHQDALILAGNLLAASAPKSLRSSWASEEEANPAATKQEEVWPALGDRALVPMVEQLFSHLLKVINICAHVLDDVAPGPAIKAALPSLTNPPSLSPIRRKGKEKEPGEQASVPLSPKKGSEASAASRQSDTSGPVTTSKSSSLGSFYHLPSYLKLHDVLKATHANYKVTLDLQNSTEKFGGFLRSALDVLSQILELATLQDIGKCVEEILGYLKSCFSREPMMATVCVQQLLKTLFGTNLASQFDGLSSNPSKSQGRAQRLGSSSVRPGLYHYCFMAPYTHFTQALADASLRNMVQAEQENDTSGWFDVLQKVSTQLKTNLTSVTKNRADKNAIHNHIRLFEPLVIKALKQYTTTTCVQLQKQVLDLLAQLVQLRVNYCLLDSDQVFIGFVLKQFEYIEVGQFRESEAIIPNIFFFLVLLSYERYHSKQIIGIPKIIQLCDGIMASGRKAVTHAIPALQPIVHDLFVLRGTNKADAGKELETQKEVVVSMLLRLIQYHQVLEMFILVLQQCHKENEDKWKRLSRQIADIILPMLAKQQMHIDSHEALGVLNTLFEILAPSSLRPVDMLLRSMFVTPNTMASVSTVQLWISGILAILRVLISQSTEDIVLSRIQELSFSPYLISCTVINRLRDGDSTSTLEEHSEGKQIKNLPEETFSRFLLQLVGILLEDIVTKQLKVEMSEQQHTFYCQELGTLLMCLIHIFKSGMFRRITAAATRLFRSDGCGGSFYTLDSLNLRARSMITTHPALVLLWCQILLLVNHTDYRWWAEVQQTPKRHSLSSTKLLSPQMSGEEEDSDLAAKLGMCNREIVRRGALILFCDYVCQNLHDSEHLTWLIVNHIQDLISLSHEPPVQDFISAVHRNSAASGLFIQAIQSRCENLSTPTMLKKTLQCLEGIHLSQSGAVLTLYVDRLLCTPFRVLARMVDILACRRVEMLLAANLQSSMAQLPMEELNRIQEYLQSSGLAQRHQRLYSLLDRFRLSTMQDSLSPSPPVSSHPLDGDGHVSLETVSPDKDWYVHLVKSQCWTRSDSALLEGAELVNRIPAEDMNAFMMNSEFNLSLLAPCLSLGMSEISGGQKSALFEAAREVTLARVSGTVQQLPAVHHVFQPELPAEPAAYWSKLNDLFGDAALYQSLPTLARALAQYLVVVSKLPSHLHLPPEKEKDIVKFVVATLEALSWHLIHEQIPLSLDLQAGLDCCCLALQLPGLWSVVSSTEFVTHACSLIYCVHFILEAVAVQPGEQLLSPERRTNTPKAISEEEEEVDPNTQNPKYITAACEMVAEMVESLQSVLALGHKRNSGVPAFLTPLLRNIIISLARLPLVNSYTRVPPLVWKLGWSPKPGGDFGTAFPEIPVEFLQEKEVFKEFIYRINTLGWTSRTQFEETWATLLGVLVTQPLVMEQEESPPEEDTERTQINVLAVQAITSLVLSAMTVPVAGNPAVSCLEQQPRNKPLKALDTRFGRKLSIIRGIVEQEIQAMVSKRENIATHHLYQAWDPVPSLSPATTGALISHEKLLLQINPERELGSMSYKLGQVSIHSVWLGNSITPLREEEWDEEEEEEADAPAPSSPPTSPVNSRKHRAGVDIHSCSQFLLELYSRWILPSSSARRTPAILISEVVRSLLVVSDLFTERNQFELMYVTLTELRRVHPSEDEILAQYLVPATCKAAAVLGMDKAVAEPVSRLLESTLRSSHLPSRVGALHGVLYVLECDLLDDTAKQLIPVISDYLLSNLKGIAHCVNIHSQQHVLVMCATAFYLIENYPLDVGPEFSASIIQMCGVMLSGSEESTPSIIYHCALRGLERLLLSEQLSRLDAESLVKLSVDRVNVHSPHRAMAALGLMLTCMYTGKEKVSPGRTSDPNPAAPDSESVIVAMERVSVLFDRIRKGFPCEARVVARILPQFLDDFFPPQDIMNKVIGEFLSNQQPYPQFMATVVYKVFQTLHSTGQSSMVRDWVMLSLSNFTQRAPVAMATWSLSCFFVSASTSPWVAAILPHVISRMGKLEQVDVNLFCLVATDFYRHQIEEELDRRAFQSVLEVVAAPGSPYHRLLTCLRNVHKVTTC
row,SMILES,inhibition
1,Cc1ccc(C(=O)N2CCC(CC(=O)NCCN3CCCCCC3)CC2)cc1,13.3% (inactive)
2,CC(=O)N1CCc2cc(Br)cc(S(=O)(=O)NCCc3ccccc3)c21,20% (inactive)
3,COc1c(S(=O)(=O)Nc2ccc(CC(=O)O)cc2)ccc(Cl)c1Cl,-3% (inactive)
4,CSc1ccc(C2C=C(c3ccc(Cl)s3)Nc3ncnn32)cc1 (stereo not drawn),21% (inactive)
5,COc1ccccc1C(=O)N1CCc2nc(-c3ccc(Cl)cc3)ncc2C1,9.54% (inactive)
6,Oc1c(C(Nc2ccccn2)c2ccncc2)ccc2cccnc12 (stereo not drawn),100% (active)
7,CC(C)c1nc2c(NC(=O)C3CC3)cccn2n1,-7.5% (inactive)
8,CCOc1ccc(/C=C2\CS/C(=C\c3ccc(OCC)cc3)C2=O)cc1,28% (inactive)
9,CCOc1c(Br)cc(/C=C2\NC(=O)N(Cc3ccccc3F)C2=O)cc1OC,-4% (inactive)
10,CNC(=O)C[C@H]1C(=O)N(c2ccc(OC)cc2)C[C@@H]1Cc1ccccc1,-3.3% (inactive)
11,NS(=O)(=O)c1ccc(NC(=O)Cc2csc(Nc3ccccn3)n2)cc1,33.1% (inactive)
12,Cc1cccc(C(=O)N2CCCN(C(=O)c3cccc(C)c3)CC2)c1,-1.9% (inactive)
13,COc1cc(OC)c2c(C)cc(=O)oc2c1C(CCN1CCCCC1)c1ccc(N(C)C)cc1 (stereo not drawn),78.3% (active)
14,O=C(Nc1cc([N+](=O)[O-])ccc1Cl)c1ncn[nH]1,4% (inactive)
15,Cc1ccc(F)cc1NC(=O)Cn1c(=O)nc(N2CCCCC2)c2ccccc21,12.4% (inactive)
16,CCc1cccc(NC(=O)N2CCc3c(nc4cc(-c5ccc(OC)cc5)[nH]n4c3=O)C2)c1,26.8% (inactive)
17,CCCCCCOc1ccc(NC(=O)CC2SC(=N)NC2=O)cc1 (stereo not drawn),1% (inactive)
18,Cc1ccc(N2C(=O)CSC2c2ccccc2[N+](=O)[O-])cc1Cl (stereo not drawn),16% (inactive)
19,CCOC(=O)NCCS(=O)(=O)N1CCN(c2ccc(OC)cc2)CC1,1.1% (inactive)
20,COc1cc(CNc2ccc(F)cc2)ccc1OCc1ccccc1,55.7% (active)
21,COc1nccnc1NS(=O)(=O)c1ccc(NC(=O)c2ccc(C(C)(C)C)cc2)cc1,13.2% (inactive)
22,COc1ncccc1CNC(=O)c1cccs1,-2.2% (inactive)
23,CC(C)c1ccc(N2CC(C(=O)N(C)Cc3ccccc3)CC2=O)cc1 (stereo not drawn),56.5% (active)
24,Cc1ccc2c(c1)C(=O)NC1(CCN(C(=O)c3ccc(C(F)(F)F)cc3)CC1)N2C,4.4% (inactive)
25,COc1ccccc1NC(=O)Cn1nnc(-c2ccccc2F)n1,-2.8% (inactive)

row,SMILES,inhibition
1,CC(C)(c1ccccc1)c1ccc(OCC(=O)Nc2ncn[nH]2)cc1,16% (inactive)
2,Cc1ccc(Cl)cc1NC(=O)N1CC=C(c2cn(C)c3ncccc23)CC1,19.5% (inactive)
3,O=c1oc2ccc(Br)cc2cc1-c1ccc2c(c1)OCO2,-1% (inactive)
4,CCC1CO/C(=C(\C(=C(Cl)Cl)N2CCOCC2)[N+](=O)[O-])N1 (stereo not drawn),-5% (inactive)
5,O=S1(=O)c2ccc(Br)cc2OC[C@@H](Cc2ccccc2)N1Cc1cn(Cc2ccco2)nn1,5.1% (inactive)
6,CCCNC(=O)C1CCN(Cc2c(C)n(CC)c3ccccc23)CC1,7.5% (inactive)
7,N#C/C(=C\C=C\c1ccccc1)c1nc2ccccc2[nH]1,75% (active) and 58% (active)
8,Cc1cc(SCC(=O)NCc2ccc3c(c2)OCO3)nc2ccccc12,-10.7% (inactive)
9,CCCCN1C(=O)C(C)(C(=O)Nc2cccc(OC)c2)Oc2cccnc21 (stereo not drawn),4.7% (inactive)
10,Cn1cccc1CN(C(=O)Nc1ccccc1Cl)C1CC1,22% (inactive)
11,CC(=O)c1cc2c3c(c1)C1C=CCC1C(c1cccc([N+](=O)[O-])c1)N3CC1CC=CC21 (stereo not drawn),97% (active)
12,Nc1ncnc(N2CCN(c3ccccc3)CC2)c1[N+](=O)[O-],7% (inactive)
13,CCOCCCNC(=O)N1CCc2cn(C)c3cccc(c23)C1,4.99% (inactive)
14,CNC(=O)N1CCc2nc3cc(-c4ccc(OC)cc4)[nH]n3c(=O)c2C1,9.34% (inactive)
15,O=C(c1ccco1)N1CCN(c2ncnc3sc(-c4ccccc4)cc23)CC1,54.6% (active)
16,Cc1ccccc1-n1nc2c(c1NC(=O)C1CC1)CSC2,60% (active)
17,O=C(C1COc2ccccc2O1)N1CC(c2nc(-c3cccc(C(F)(F)F)c3)no2)C1 (stereo not drawn),88.9% (active)
18,N#Cc1nc(-c2ccco2)oc1N1CCN(C(=O)c2ccccc2F)CC1,-5.8% (inactive)
19,O=C(CSC1=Nc2ccccc2C2=NC(Cc3ccccc3)C(=O)N12)NC1CCCCC1 (stereo not drawn),39% (inactive)
20,Cn1nc(-c2nc(-c3cccc(F)c3)no2)c2c1CCN(C(=O)Cc1cccs1)C2,20.1% (inactive)
21,O=C(NCc1ccc(F)cc1)c1ccc2c(c1)NC(=O)C(N1CCCCC1)S2 (stereo not drawn),-10% (inactive)
22,CCc1ccc(OCC(O)CN2CCN(c3ccccc3F)CC2)cc1 (stereo not drawn),-21.8% (inactive)
23,CCNc1nccc(N2CCC(CC(=O)NCc3cccc(Cl)c3)CC2)n1,7.56% (inactive)
24,Cc1ccc(C)c(C(O)=C2C(=O)C(=O)N(CCCN3CCOCC3)C2c2ccncc2)c1 (stereo not drawn),-2.8% (inactive)
25,CC(=O)c1cccc(NC(=O)/C(=C\c2ccc3c(c2)OCO3)NC(=O)c2ccccc2Cl)c1,7% (inactive)

row,SMILES,inhibition
1,COc1cc([N+](=O)[O-])ccc1N=Cc1c(C)[nH]n(-c2ccccc2C)c1=O,57% (active)
2,O=C(Cc1cccs1)Nc1nnc(C2CC(=O)N(c3ccc(Cl)cc3)C2)o1 (stereo not drawn),95.7% (active)
3,O=C(c1ccc(F)c(F)c1)N1CCN(c2nnc3ccccn23)CC1,-6.3% (inactive)
4,O=C(CSc1nc2[nH]ncc2c(=O)n1-c1ccccc1)c1ccc(Cl)c(Cl)c1,48% (inactive)
5,CCOc1cccc2c1OC1(CCCCC1)N1N=C(c3cccnc3)CC21 (stereo not drawn),27% (inactive)
6,COc1ccccc1NC(=O)CC(C)c1ccccc1 (stereo not drawn),-7.2% (inactive)
7,Cc1ccnc(N2CCCC(C(=O)NCCc3ccc(Cl)cc3)C2)n1 (stereo not drawn),7.6% (inactive)
8,O=C(NCCc1ccccc1)c1cc2n(n1)CCCN(Cc1ccc(F)cc1)C2=O,3.53% (inactive)
9,COc1ccc(C2=N/C(=C/c3ccc4c(c3)OCO4)C(=O)O2)c(Br)c1,3% (inactive)
10,COc1ccc2c(c1)C1=NN(C(C)=O)C(c3cccc([N+](=O)[O-])c3)C1CC2 (stereo not drawn),3% (inactive)
11,O=C(NCCN1CCOCC1)Nc1cccc(Cl)c1,-4% (inactive)
12,CC(=O)C1=C(C)NC(SCC(=O)c2ccccc2)=C(C#N)C1c1ccc(Br)cc1 (stereo not drawn),-23.7% (inactive)
13,CCOc1ccc(CN2C(=O)CCC2(C)C(=O)NC2CCCC(C)C2C)cc1 (stereo not drawn),-9% (inactive)
14,COc1ccc(NC(=O)N2CCc3[nH]cnc3C2c2ccccc2)cc1OC (stereo not drawn),3.67% (inactive)
15,CCn1c(C2CCN(C(=O)Nc3ccc(Br)c(C)c3)C2)nc2cccnc21 (stereo not drawn),25.2% (inactive)
16,COc1ccc2oc(=O)c(-c3nnc(Nc4ccc(C)cc4)s3)cc2c1,3% (inactive)
17,CN(C)c1ccc(CNCC23CC4CC(C2)CC(c2ccccc2)(C4)C3)cc1,100% (active)
18,Cc1ccc([C@H]2C[C@H](O)[C@@H](n3cc(COC(=O)c4ccccc4)nn3)CN2CC2CCCCC2)cc1,23.1% (inactive)
19,COc1ccc(C(=O)Oc2ccc3c(=O)c(Oc4ccccc4OC)coc3c2)cc1,0.8% (inactive)
20,COc1ccc(-n2c(-c3cccc([N+](=O)[O-])c3)cn3c4c(=O)n(C)c(=O)n(C)c4nc23)cc1,4% (inactive)
21,Cc1ccc(-c2ccc(CN3C(C)C(=O)N(Cc4cn(CCC5OCCCO5)nn4)CCS3(=O)=O)cc2)cc1 (stereo not drawn),-4% (inactive)
22,CCNC(=O)N(C)CC(=O)N1N=C(c2ccccc2F)CC1c1ccc(C)cc1 (stereo not drawn),24.6% (inactive)
23,OCCCc1nc2n(n1)C(c1ccco1)C=C(c1ccc(Br)cc1)N2 (stereo not drawn),34% (inactive)
24,OCCNc1ncnc2sc3c(c12)CCCCC3,1.3% (inactive)
25,CC12C=CC(O1)C1C(=O)N(c3ccc(Cl)c(C(=O)O)c3)C(=O)C12 (stereo not drawn),-2% (inactive)

row,SMILES,inhibition
1,COc1ccc(CNc2ccc3c(c2)CCC3)cc1OC,62.8% (active)
2,CCOc1ccccc1C(=O)Nc1nn(C)c2c1C(c1cccs1)CC(=O)N2 (stereo not drawn),100% (active)
3,C1=C(N2CCOCC2)/C(=C/c2nc3ccccc3[nH]2)CC1,67.1% (active)
4,COc1cccc(C(=O)N2CCC(c3nnc(C(F)(F)F)o3)CC2)c1OC,-7.5% (inactive)
5,COC(C(=O)Nc1ccc(C(C)=O)cc1)c1ccccc1 (stereo not drawn),-1.7% (inactive)
6,CCOc1ccccc1C(=O)NCc1nnc2n1CCCC2,0.6% (inactive)
7,CN(C)CCCN1C(=O)C(=O)C(=C(O)c2ccccc2)C1c1cccc(Br)c1 (stereo not drawn),-1.6% (inactive)
8,Cc1ccccc1N1CCN(C(=O)Cc2cn(C)c3ncccc23)CC1,10.1% (inactive)
9,Cc1oc(C2CCN(S(=O)(=O)c3ccc(F)cc3)CC2)nc1C(=O)N1CCOCC1,-2.14% (inactive)
10,CC1C(=O)N(Cc2cn(CC3CCCCC3)nn2)CCS(=O)(=O)N1Cc1ccc(-c2cccc(N(C)C)c2)cc1 (stereo not drawn),65.9% (active)
11,CCOC(=O)N1CCC2(CC1)N=C(c1cc(Cl)ccc1O)CC(c1ccc(C)cc1)N2 (stereo not drawn),6.77% (inactive)
12,COc1ccc(OCc2noc(-c3cccc(F)c3)n2)cc1,-9.7% (inactive)
13,Cc1ccc2nc(C(=O)NCc3cc(F)ccc3F)cn2c1,-9% (inactive)
14,Cc1ccc(N2C(=O)CC(Nc3ccc(N4CCOCC4)cc3)C2=O)c(Br)c1 (stereo not drawn),60.1% (active) and 18.3% (inactive)
15,COc1ccc(/C=C2\N=C(c3cccc(Br)c3)OC2=O)cc1,-5% (inactive)
16,CCNc1cc(N2CCCC(CCC(=O)N3CCN(c4ccccn4)CC3)C2)ncn1 (stereo not drawn),1.12% (inactive)
17,Cc1cccc(CNC(=O)CN2C(=O)C3CCCN3C(=O)c3cccc(C)c32)c1 (stereo not drawn),-6.69% (inactive)
18,O=C(Nc1ccc(N2CCN(Cc3ccc(F)cc3)CC2)nc1)C1CC1,5% (inactive)
19,COc1ccc(C(=O)Nc2ccccc2F)cc1OC,-1.2% (inactive)
20,CC1(C)CC(=O)C2=C(C1)Nc1ccccc1NC2c1ccc(Br)cc1 (stereo not drawn),3.9% (inactive)
21,O=C(c1ccc(F)cc1)N1CCC(c2nc(-c3ccccc3)n[nH]2)CC1,12.2% (inactive)
22,CCn1c(N2CCCC(C(=O)NCc3cccc(C)c3)C2)cc(=O)n(C)c1=O (stereo not drawn),7.32% (inactive)
23,O=C(c1ccncc1)N1N=C(c2ccc(Cl)cc2)CC1(O)C(F)(F)F (stereo not drawn),58% (active)
